Measured values as given in PubChem BioAssay.
Where “and” joins values, the source holds several entries; their conditions need not be identical. Equal entries are not always repeated. Some structures have more than one record in an assay (separate samples or runs), and their calls can disagree. Calls of active or inactive are those of the source. Cut-off read from the data, not from the text of the source, unless noted: active = inhibition above about 80%; inactive = the rest.

Legend:
[1] = hESC survival regulators, cell-based (AID 493140; call rule not given here;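 note: cells exposed to compounds for four days before counting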); conditions: human embryonic stem cell survival screen; stronger effect = higher value
[2] = liver-stage malaria parasite growth inhibition, primary screen, cell-based, HepG2, luciferase luminescence, HepG2 viability (AID 624349; in the data active = parasite load remaining mostly below about 12%, no sharp cut-off; inactive = mostly above about 10%;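 note: 100% = mean of DMSO negative control wells on the same plate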); conditions: P. berghei liver stage in HepG2, luciferase luminescence, concentration not given here; parasite load remaining: stronger effect = lower value; viability: measured here: HepG2 viability without parasites
[3] = sensitizers of A549 cells to miR-34 induction, primary screen, imaging, A549 dox-inducible miR-34, nuclei and caspase counts (AID 1347080;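 active = compounds whose cell count with miR-34 switched on is under 0.7 times the count with it off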); conditions: A549 miR-34 inducible, Hoechst nuclei count, 48 h
[4] = survival rescue of mitochondrial mutant cells in low glucose, primary screen, MELAS cybrids, Rieske KO mouse fibroblasts, CellTiter-Glo (AID 1508586;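 active = mean z-score across replicates of 1.96 or higher in either the MELAS or the Rieske mutant cell line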;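 note: z relative to plate mean and SD of compound and empty wells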)
[5] = LFS_MB_P medulloblastoma growth inhibition, cell-based, chromothripsis tumors, cisplatin or BGB combos (AID 1671449); conditions: LFS_MB_P medulloblastoma cells;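 note: cells exposed for 96 hours; 0% = vehicle DMSO and 100% = killing by high DMSO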
[6] = HDN33 neuroblastoma growth inhibition, cell-based, chromothripsis tumors, cisplatin or BGB combos (AID 1671450); conditions: HDN33 neuroblastoma cells, stronger effect = higher value;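 note: cells exposed to compound for four days; 0% = vehicle DMSO and 100% = cell killing by high DMSO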
[7] = ICB984 medulloblastoma cell growth inhibition, synergistic combos for chromothripsis tumors, cisplatin or BGB combos (AID 1671451; call rule not given here;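 note: cells exposed for 96 hours before readout; 0% = vehicle DMSO and 100% = killing by high DMSO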); conditions: ICB984 medulloblastoma cells, drug combinations, stronger effect = higher value
[8] = LFS_MB_1R medulloblastoma cell growth inhibition, synergistic combos for chromothripsis tumors, cisplatin or BGB combos (AID 1671452); conditions: LFS_MB_1R medulloblastoma cells, stronger effect = higher value;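 note: cells exposed for 96 hours before readout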
[9] = HTB85 osteosarcoma cell growth inhibition, synergistic combos for chromothripsis tumors, BGB or cisplatin IC20 combos (AID 1671453); conditions: HTB85 osteosarcoma cells, drug combinations, stronger effect = higher value;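 note: cells exposed for 96 hours before readout; 0% = vehicle DMSO and 100% = high DMSO killing control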
[10] = CRL2098 osteosarcoma cell growth inhibition, synergistic combos for chromothripsis tumors, BGB or cisplatin IC20 combos (AID 1671454); conditions: CRL2098 osteosarcoma cells, drug combinations, stronger effect = higher value;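 note: cells exposed for 96 h before readout; 0% = vehicle DMSO and 100% = killing by high DMSO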
[11] = HD-MB03 medulloblastoma cell growth inhibition, synergistic combos for chromothripsis tumors, BGB or cisplatin IC20 combos (AID 1671455; in the data active = inhibition above about 83%;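 note: 0% = vehicle DMSO and 100% = high DMSO as cytotoxic control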); conditions: HD-MB03 medulloblastoma cells, stronger effect = higher value
[12] = UWB1.289 ovarian carcinoma cell growth inhibition, synergistic combos for chromothripsis tumors, BGB or cisplatin combos (AID 1671456); conditions: UWB1.289 ovarian carcinoma cells, stronger effect = higher value;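 note: cells exposed to compound for four days; 0% = vehicle DMSO and 100% = killing by high DMSO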
[13] = LFS_MB_2R medulloblastoma cell growth inhibition, synergistic combos for chromothripsis tumors, cisplatin combos (AID 1671457); conditions: LFS_MB_2R medulloblastoma cells, stronger effect = higher value;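 note: cells exposed to compound for four days before readout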
[14] = MDA-MB-436 breast carcinoma cell growth inhibition, synergistic combos for chromothripsis tumors, BGB or cisplatin combos (AID 1671458; call rule not given here;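 note: cells exposed for 96 hours; 0% = vehicle DMSO and 100% = killing by high DMSO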); conditions: MDA-MB-436 breast carcinoma growth inhibition, drug combinations, stronger effect = higher value
[15] = UWB1.289_BRCA1 ovarian cancer growth, cell-based, BGB or cisplatin combinations (AID 1671459); conditions: UWB1.289 BRCA1 ovarian carcinoma, drug combinations, stronger effect = higher value
[16] = human astrocyte viability loss, single and combined drugs, cytotoxicity control for chromothriptic childhood tumor combination screen, cell-based, BGB or cisplatin IC20 combos (AID 1671460); conditions: Human astrocytes, drug combinations, stronger effect = higher value;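 note: cells exposed to compounds for 96 hours before viability readout; 0% = vehicle and 100% = killing control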
[17] = growth inhibition of BT084 medulloblastoma cells, cell-based, ICGC_MB145, cisplatin and BGB IC40 combos (AID 1671461); conditions: drug combinations, stronger effect = higher value;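 note: cells exposed to drugs for 96 hours; 0% = vehicle DMSO and 100% = high DMSO full killing control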
[18] = growth inhibition of RCMB18 medulloblastoma cells, cell-based, cisplatin and BGB IC40 combos (AID 1671462); conditions: stronger effect = higher value;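 note: cells exposed to compound for four days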
[19] = growth inhibition of CRL1545 osteosarcoma cells, cell-based, cisplatin and BGB IC20 combos (AID 1671464); conditions: stronger effect = higher value;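 note: cells exposed to compound for 96 hours before readout; 0% = vehicle DMSO and 100% = high DMSO killing control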
[20] = stronger effect = lower value, cell number ratio, induced over uninduced
[21] = measured here: relative caspase fold change +Dox/-Dox
[22] = measured here: total cells with miR-34 induction, stronger effect = lower value
[23] = measured here: total cells without miR-34 induction
[24] = MELAS cybrid survival, CellTiter-Glo 48 h, stronger effect = higher value
[25] = Rieske KO mouse fibroblast survival, CellTiter-Glo 72 h
[26] = measured here: combination with BGB IC40, at 0.05 µM
[27] = measured here: with BGB IC20 combination, at 0.5 µM
[28] = measured here: with cisplatin IC20 combination, at 0.5 µM
[29] = measured here: combination with cisplatin, at 0.5 µM
[30] = measured here: combination with cisplatin, at 5 µM

With `COc1ccc2c(c1)N(C[C@H](C)CN(C)C)c1ccccc1S2` the survival [1] was 1.83 (inactive), the parasite load remaining [2] was 76.2% (inactive) and the viability [2] was 87.8%. For the same molecule, the fold change [3, 20] was 0.88 (inactive), the fold change [3, 21] was 1.53 and the cell count [3, 22] was 7810. The cell count [3, 23] was 8880, the z-score [4, 24] was -1.21 (inactive) and the z-score [4, 25] was -0.494.
In the case of `COc1ccc(CC(N)C(=O)NC2C(CO)OC(n3cnc4c(N(C)C)ncnc43)C2O)cc1` (stereo not drawn), the fold change [3, 20] is reported as 1 (inactive), the fold change [3, 21] is reported as 0.403 and the cell count [3, 22] is reported as 798. The cell count [3, 23] was 796, the z-score [4, 24] was -0.998 (inactive) and the z-score [4, 25] was -2.06. For the same molecule, the inhibition ([5]; at 0.5 µM, stronger effect = higher value) was -25.1% (inactive) and 6.28% (inactive), the inhibition ([5]; measured here: combination with BGB IC20, at 0.005 µM) was 7.23% and -8.63% and the inhibition ([5]; measured here: combination with BGB IC40, at 0.005 µM) was -30.8% and -22.1%. For the same molecule, the inhibition [5, 26] was -25.1% and 4.36%, the inhibition ([5]; measured here: combination with cisplatin, at 0.5 µM, stronger effect = higher value) was -20.6% and 32.4% and the inhibition ([5]; measured here: combination with cisplatin, at 5 µM, stronger effect = higher value) was 120% and 124%. The inhibition ([6]; BGB combo, at 5 µM) was 100% and 99.9%, the inhibition ([6]; at 0.5 µM) was 75.5% (inactive) and 96.4% (active) and the inhibition ([6]; cisplatin combo, at 5 µM) was 99.9% and 100%. For the same molecule, the inhibition [6, 27] was 78.8% and 94.9%, the inhibition [6, 28] was 74% and 96.7% and the inhibition ([6]; single agent, at 5 µM) was 99.9% and 100%. The inhibition ([7]; BGB IC20 combo, at 0.005 µM) was 14.3% and 49.6%, the inhibition ([7]; BGB IC40 combo, at 0.005 µM) was 37% and 55.6% and the inhibition ([7]; BGB IC40 combo, at 0.05 µM) was 100%. The inhibition ([7]; at 0.5 µM) was -26.8% (inactive) and -23.9% (inactive), the inhibition ([7]; cisplatin combo, at 0.05 µM) was 101% and 100% and the inhibition ([7]; cisplatin combo, at 0.5 µM) was -24.2% and -19.9%. The inhibition ([7]; cisplatin combo, at 5 µM) was -8.56% and -29.6%, the inhibition ([7]; measured here: 5 uM single agent, at 5 µM) was -9.41% and -1.15% and the inhibition ([8]; at 0.5 µM) was 31.4% (inactive) and 64.5% (inactive). For the same molecule, the inhibition [8, 26] was 0.687% and -51.1%, the inhibition [8, 29] was 59.4% and 79.7% and the inhibition [8, 30] was 102% and 99%. For the same molecule, the inhibition ([9]; at 0.5 µM) was 82.9% (active) and 95.9% (active), the inhibition ([9]; measured here: with BGB IC20, at 0.5 µM) was 84.1% and 96.2% and the inhibition ([9]; measured here: with BGB IC20, at 5 µM) was 100%. The inhibition ([9]; measured here: with cisplatin IC20, at 0.5 µM) was 80.8% and 96.9%, the inhibition ([9]; measured here: with cisplatin IC20, at 5 µM) was 99.9% and 100% and the inhibition ([9]; single agent, at 5 µM) was 100%. For the same molecule, the inhibition ([10]; at 0.5 µM) was 56.1% (inactive) and 91.8% (active), the inhibition ([10]; measured here: combination with BGB at IC20, at 0.5 µM) was 67.8% and 88.9% and the inhibition ([10]; measured here: combination with cisplatin at IC20, at 0.5 µM) was 54.9% and 94.1%. The inhibition ([11]; at 0.5 µM) was 87.7% (active) and 99.6% (active), the inhibition ([11]; measured here: combo with BGB at IC20, at 0.5 µM) was 88.7% and 99.3% and the inhibition ([11]; measured here: combo with cisplatin at IC20, at 0.5 µM) was 91.5% and 99.7%. The inhibition ([12]; at 0.5 µM) was 50% (inactive) and 83.6% (active), the inhibition ([12]; measured here: inhibition with BGB combination, at 0.05 µM) was -13.6% and -16.5% and the inhibition ([12]; measured here: inhibition with cisplatin combination, at 0.05 µM) was -12.2% and -18.5%. The inhibition ([13]; at 0.5 µM) was 29.8% (inactive) and 56.9% (inactive), the inhibition [13, 29] was 55.5% and 77.6% and the inhibition [13, 30] was 108% and 104%. The inhibition ([14]; at 0.5 µM) was 57.5% (inactive) and 76.7% (inactive), the inhibition ([14]; measured here: BGB combination, at 0.5 µM) was 54.4% and 71.5% and the inhibition ([14]; measured here: BGB combination, at 5 µM) was 97.5% and 96%. For the same molecule, the inhibition ([14]; measured here: cisplatin combination, at 0.5 µM) was 53% and 76.1%, the inhibition ([14]; measured here: cisplatin combination, at 5 µM) was 98.3% and 97.8% and the inhibition ([15]; BGB combination, concentration series, at 5 µM) was 117% and 113%. The inhibition ([15]; at 0.5 µM) was 59% (inactive) and 95.4% (active), the inhibition ([15]; cisplatin combination, concentration series, at 5 µM) was 117% and 111% and the inhibition ([16]; at 0.5 µM) was 40.4% (inactive) and 94.2% (active). The inhibition ([16]; measured here: combo with BGB IC20, at 0.5 µM) was 44.5% and 93.9%, the inhibition ([16]; measured here: combo with cisplatin IC20, at 0.5 µM) was 14.8% and 91.4% and the inhibition ([17]; at 0.5 µM) was 25.7% (inactive) and 46.2% (inactive). The inhibition ([17]; cisplatin combination, at 0.5 µM) was 43% and 48.9%, the inhibition ([17]; cisplatin combination, at 5 µM) was 88.5% and 94% and the inhibition ([17]; measured here: BGB IC40 combination 0.05 uM, at 0.05 µM) was -4.12% and 46.7%. The inhibition ([17]; single agent, at 5 µM) was 105% and 104%, the inhibition ([18]; at 0.5 µM) was 33.4% (inactive) and 51.8% (inactive) and the inhibition ([18]; cisplatin combo, at 5 µM) was 76% and 95.5%. For the same molecule, the inhibition ([18]; measured here: BGB IC40 combination, at 0.05 µM) was -32% and 8.46%, the inhibition [18, 29] was 49.2% and 73.8% and the inhibition ([18]; single agent, at 5 µM) was 95.9% and 95.4%. The inhibition ([19]; at 0.5 µM) was 86.2% (active) and 95.7% (active), the inhibition [19, 27] was 92.5% and 96.5% and the inhibition [19, 28] was 82.6% and 95.3%. For the same molecule, the inhibition ([19]; single agent, at 0.05 µM) was -45.7% and -4% and the inhibition ([19]; single agent, at 5 µM) was 100% and 99.7%.
